{"source": "the supplement of paper PMC11634586", "note": "Structures can show the parent of a compound that is named as a salt.", "data": [{"tested_on": "NCI-H1688", "experiment": "inhibition of cell viability relative to untreated control (fraction); higher = stronger growth inhibition, active = 0.5 or more", "settings": "30 µM; 24 h", "procedure": "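Natural product library (TargetMol, 640 compounds) screened on NCI-H1688 SCLC cells at 30 µM for 24 h; viability by CCK-8 absorbance at 450 nm, normalised to untreated control and expressed as inhibition rate (fraction). Compounds with >50% reduction in viability were selected as hits.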", "values": [{"smiles": "Cc1c([C@H](C)[C@@H]2NC[C@@H](C)C[C@H]2O)ccc2c1C[C@H]1[C@H]2CC=C2C[C@@H](O)CC[C@@]21C", "note": "[Veratramine]", "inhibition of cell viability": "0.262 (inactive)"}, {"smiles": "CC1=C2C[C@H]3[C@@H](CC=C4C[C@@H](O)CC[C@@]43C)[C@@H]2CC[C@]12O[C@@H]1C[C@H](C)CN[C@H]1[C@H]2C", "note": "[Cyclopamine]", "inhibition of cell viability": "0.162 (inactive)"}, {"smiles": "NCC(O)c1ccc(O)cc1", "note": "(stereo not given) [Octopamine hydrochloride]", "inhibition of cell viability": "-0.206 (inactive)"}, {"smiles": "CCC12C=CCN3CC[C@@]4(c5ccc(OC)cc5N(C)[C@H]4[C@@](O)(C(=O)OC)[C@@H]1OC(C)=O)[C@@H]32", "note": "(stereo not given in full) [Vindoline]", "inhibition of cell viability": "-0.0958 (inactive)"}, {"smiles": "CN1CCc2cc3c(cc2C1O)OCO3", "note": "(stereo not given) [Hydrastinine hydrochloride]", "inhibition of cell viability": "0.248 (inactive)"}, {"smiles": "c1cc2c(cc1[C@H]1OC[C@H]3[C@@H]1CO[C@@H]3c1ccc3c(c1)OCO3)OCO2", "note": "[Sesamin]", "inhibition of cell viability": "-0.0637 (inactive)"}, {"smiles": "CC1=C2C(=O)[C@H]3[C@@H](CC=C4C[C@@H](O)CC[C@@]43C)[C@@H]2CC[C@]12O[C@@H]1C[C@H](C)CN[C@H]1[C@H]2C", "note": "[Jervine]", "inhibition of cell viability": "0.601 (active)"}, {"smiles": "COc1ccc(Cc2nccc3cc(OC)c(OC)cc23)cc1OC", "note": "[Papaverine hydrochloride]", "inhibition of cell viability": "0.205 (inactive)"}, {"smiles": "COc1cc(OC)c(OC)cc1C=O", "note": "[Asarylaldehyde]", "inhibition of cell viability": "-0.42 (inactive)"}, {"smiles": "CC1=CC(=O)c2c(O)cccc2C1=O", "note": "[Plumbagin]", "inhibition of cell viability": "1 (active)"}, {"smiles": "COc1cc(C2OCC3C(c4cc(OC)c(O[C@@H]5O[C@H](CO)[C@@H](O)[C@H](O)[C@H]5O)c(OC)c4)OCC23)cc(OC)c1O[C@H]1O[C@@H](CO)[C@H](O)[C@@H](O)[C@@H]1O", "note": "(stereo not given in full) [Eleutheroside E]", "inhibition of cell viability": "0.231 (inactive)"}, {"smiles": "NCCc1ccccc1", "note": "[Phenethylamine]", "inhibition of cell viability": "-0.183 (inactive)"}, {"smiles": "COc1ccc(CC2NCCc3cc(OC)c(OC)cc32)cc1OC", "note": "(stereo not given) [Tetrahydropapaverine hydrochloride]", "inhibition of cell viability": "0.125 (inactive)"}, {"smiles": "C[C@@H]1CC[C@@]2(OC1)O[C@H]1C[C@H]3[C@@H]4CC=C5C[C@@H](O[C@@H]6O[C@H](CO)[C@@H](O[C@@H]7O[C@@H](C)[C@H](O)[C@@H](O)[C@H]7O)[C@H](O)[C@H]6O[C@@H]6O[C@@H](C)[C@H](O)[C@@H](O)[C@H]6O)CC[C@]5(C)[C@H]4CC[C@]3(C)[C@H]1[C@@H]2C", "note": "[Dioscin]", "inhibition of cell viability": "0.976 (active)"}, {"smiles": "CNC(=O)Oc1ccc2c(c1)[C@]1(C)CCN(C)[C@@H]1N2C", "note": "[Physostigmine Salicylate]", "inhibition of cell viability": "0.126 (inactive)"}, {"smiles": "CCCCCCCCC(=O)NCc1ccc(O)c(OC)c1", "note": "[Nonivamide]", "inhibition of cell viability": "-0.0291 (inactive)"}, {"smiles": "NCCc1ccc(O)cc1", "note": "[Tyramine]", "inhibition of cell viability": "0.176 (inactive)"}, {"smiles": "C[C@@H]1[C@H](O)[C@@H](C)/C=C/C=C/CC/C=C/C=C/C=C/C=C/[C@H](O[C@H]2O[C@@H](C)[C@H](O)[C@@H](N)[C@H]2O)C[C@@H]2O[C@](O)(C[C@@H](O)[C@H](O)CC[C@@H](O)C[C@@H](O)C[C@@H](O)CC(=O)O[C@H]1C)C[C@H](O)[C@H]2C(=O)O", "note": "[Nystatin (Fungicidin)]", "inhibition of cell viability": "0.267 (inactive)"}, {"smiles": "CCC1(O)C(=O)OCc2c1cc1n(c2=O)Cc2cc3ccccc3nc2-1", "note": "(single isomer, unassigned; (+)) [(+)-Camptothecin]", "inhibition of cell viability": "0.979 (active)"}, {"smiles": "COc1cc2c(c(OC)c1OC)-c1ccc(OC)c(=O)cc1[C@@H](NC(C)=O)CC2", "note": "[Colchicine]", "inhibition of cell viability": "0.84 (active)"}, {"smiles": "O=C1C[C@@H]2OCC=C3CN4CC[C@]56c7ccccc7N1[C@H]5[C@H]2[C@H]3C[C@H]46", "note": "[Strychnine Sulfate]", "inhibition of cell viability": "-0.193 (inactive)"}, {"smiles": "COc1ccc2c(c1)[nH]c1c(C)nccc12", "note": "[Harmine]", "inhibition of cell viability": "0.462 (inactive)"}, {"smiles": "O=C1CCC[C@@H]2[C@H]3CCCN4CCC[C@@H](CN12)[C@@H]34", "note": "[(+)-Matrine]", "inhibition of cell viability": "0.176 (inactive)"}, {"smiles": "CC(=O)OCC1=C(C(=O)O)N2C(=O)[C@@H](N)[C@H]2SC1", "note": "[7-Aminocephalosporanic acid]", "inhibition of cell viability": "0.00874 (inactive)"}, {"smiles": "O=c1cccc2n1C[C@@H]1CNC[C@H]2C1", "note": "[Cytisine]", "inhibition of cell viability": "-0.243 (inactive)"}, {"smiles": "COC(=O)C1=CCCN(C)C1", "note": "[Arecoline HBr]", "inhibition of cell viability": "0.105 (inactive)"}, {"smiles": "C=CCCCCCCCCC(=O)O[C@H]1CC[C@H]2[C@@H]3CCC4=CC(=O)C=C[C@]4(C)[C@H]3CC[C@]12C", "note": "[Boldenone Undecylenate]", "inhibition of cell viability": "-0.203 (inactive)"}, {"smiles": "CN1CCc2cc3c(cc2C1C1OC(=O)c2c1ccc1c2OCO1)OCO3", "note": "(single isomer, unassigned; (+)) [(+)-Bicuculline]", "inhibition of cell viability": "-0.023 (inactive)"}, {"smiles": "O=C1C[C@@H]2OCC=C3CN4CC[C@]56c7ccccc7N1[C@H]5[C@H]2[C@H]3C[C@H]46", "note": "[Strychnine]", "inhibition of cell viability": "-0.0859 (inactive)"}, {"smiles": "COc1ccc2c(c1)[nH]c1c(C)nccc12", "note": "[Harmine hydrochloride]", "inhibition of cell viability": "0.813 (active)"}, {"smiles": "CC(=O)OC12COC1CC(O)C1(C)C(=O)C(O)C3=C(C)C(O)CC(O)(C(OC(=O)c4ccccc4)C21)C3(C)C", "note": "(stereo not given) [10-Deacetylbaccatin III]", "inhibition of cell viability": "0.454 (inactive)"}, {"smiles": "C=C[C@H]1CN2CC[C@H]1C[C@@H]2[C@@H](O)c1ccnc2ccccc12", "note": "[Cinchonine]", "inhibition of cell viability": "-0.188 (inactive)"}, {"smiles": "NCCc1c[nH]c2ccc(O)cc12", "note": "[Serotonin hydrochloride]", "inhibition of cell viability": "0.104 (inactive)"}, {"smiles": "COc1ccc2c(c1OC)CN1CCc3cc4c(cc3C1C2)OCO4", "note": "(stereo not given) [Tetrahydroberberine THB]", "inhibition of cell viability": "0.0966 (inactive)"}, {"smiles": "CC(=O)O[C@H]1CC[C@H]2[C@@H]3CCC4=CC(=O)CCC4=C3C=C[C@]12C", "note": "[Trenbolone acetate]", "inhibition of cell viability": "-0.43 (inactive)"}, {"smiles": "C[C@]12CC[C@H](O)C[C@@H]1CC[C@@H]1[C@@H]2CC[C@]2(C)C(=O)CC[C@@H]12", "note": "[Epiandrosterone]", "inhibition of cell viability": "-0.0121 (inactive)"}, {"smiles": "S=C=NCc1ccccc1", "note": "[Benzyl isothiocyanate]", "inhibition of cell viability": "0.59 (active)"}, {"smiles": "CCN1C[C@]2(COC)[C@H](O)C[C@H](OC)[C@@]34[C@@H]5C[C@@]6(O)[C@H](OC(=O)c7ccccc7)[C@@H]5[C@@](OC(C)=O)([C@@H]([C@H](OC)[C@H]23)[C@@H]14)[C@@H](O)[C@@H]6OC", "note": "[Aconitine]", "inhibition of cell viability": "-0.116 (inactive)"}, {"smiles": "COC1=C[C@@H]2[C@@H]3Cc4ccc(OC)c(O)c4[C@]2(CCN3C)CC1=O", "note": "[Sinomenine hydrochloride]", "inhibition of cell viability": "-0.0195 (inactive)"}, {"smiles": "O=C(O)C1C2CCC(O2)C1C(=O)O", "note": "(stereo not given) [Sodium Demethylcantharidate]", "inhibition of cell viability": "0.314 (inactive)"}]}]}
